Assay outcomes: PubChem BioAssay, National Center for Advancing Translational Sciences (NCATS)
A selection: hits, their analogues and other compounds. The true share with any hit is near 11%.
L3MBTL1 block: qHTS Assay for the Inhibitors of L3MBTL1; Lethal(3)malignant brain tumor-like protein 1 (Homo sapiens), Q9Y468; Potency, µM (doses to about 57.1 µM), inactives show top-dose activity, negative = inhibition, usual class: inhibitors; AlphaScreen L3MBTL1–H3K9me1 peptide binding; actives 0.66% (n = 230,000); further: on the % scale 0 is the no-effect control and ±100 the full control effect; nearly all actives have a fitted effect of over 60% in size
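Displacement of a biotinylated histone H3(1-15) peptide monomethylated at Lys9 (75 nM) from L3MBTL1 (50 nM) was measured by AlphaScreen after a 30 min room-temperature compound incubation; cefsulodin titration served as intraplate control.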
JMJD2A Tudor: qHTS Assay for Inhibitors of JMJD2A-Tudor Domain | Lysine-specific demethylase 4A (Homo sapiens), O75164 | AlphaScreen JMJD2A-Tudor / H3K4me3 peptide binding | Potency, µM (top dose mostly 114 µM), inactives show at the highest dose activity change, negative = inhibition, usual class: inhibitors | actives 4.4% (n = 390,000); further: on the % scale 0 is the no-effect control and ±100 the full control effect; nearly all actives have a fitted effect of over 50% in size
BAZ2B inh: qHTS Assay for Inhibitors of BAZ2B; Bromodomain adjacent to zinc finger domain protein 2B (Homo sapiens), Q9UIF8; AlphaScreen BAZ2B-H3K14Ac peptide displacement; Potency, µM (doses to about 114 µM), for the others: at the highest dose activity change, negative = inhibition, hits mostly inhibitors; actives 4.4% (n = 360,000); further: on the % scale 0 is the no-effect control and ±100 the full control effect; nearly all actives have a fitted effect of over 60% in size
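BAZ2B 50 nM plus b-H3(5-23)K14Ac 50 nM, PBS pH 7.4/0.01% Tween-20, 30 min RT; compound added (max 110 uM), 30 min RT; streptavidin donor/Ni-chelate acceptor beads 10 ug/mL final, 20 min dark; AlphaScreen read.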
HP1b binding inh: HTS for Inhibitors of HP1-beta Chromodomain Interactions with Methylated Histone Tails; Chromobox protein homolog 1 (Homo sapiens), P83916; AlphaScreen HP1-beta / biotin-H3K9me3 peptide binding; Potency, µM (top dose mostly 114 µM), inactives show top-dose activity change, negative = inhibition, actives largely listed as inhibitors; actives 0.56% (n = 390,000); further: nearly all actives have a fitted effect of over 70% in size
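AlphaScreen: HP1-beta (50 nM) preformed 30 min with biotin-H3(1-18)K9me3 peptide (50 nM) in PBS pH 7.4, 0.01% Tween-20. Compound added for 30 min at RT, then streptavidin donor/nickel chelate acceptor beads (10 ug/mL) for 30 min.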
G9a block: qHTS Assay for Inhibitors of Histone Lysine Methyltransferase G9a | Histone-lysine N-methyltransferase EHMT2 (Homo sapiens), Q96KQ7 | G9a H3K9 monomethylation, AlphaScreen, 2 h | Potency, µM (top dose mostly 102 µM), inactives show top-dose activity, negative = inhibition, most hits filed as inhibitors | actives 8.8% (n = 350,000); further: on the % scale 0 is the no-effect control and ±100 the full control effect; nearly all actives have a fitted effect of over 75% in size
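Step 1: enzyme (final 20 nM) with compound, 15 min RT. Step 2: substrate peptide 500 nM and SAM 20 uM, 2 h RT. Step 3: anti-H3K9me1 antibody and AlphaScreen beads, 10 min, then plate read.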
The depositor's hits bear a star; ? = inconclusive; . = not tested or not shown; [ ] = remark or other dose. The call rests on the fitted dose curve; in most records, active means well fitted inhibition curve with a large enough effect; inconclusive means small, poorly fitted or top-dose-only effect; inactive means no such curve, though single readings can be large or run the other way. Potency means the concentration at half of the fitted maximal effect.

SMILES | L3MBTL1 block | JMJD2A Tudor | BAZ2B inh | HP1b binding inh | G9a block
COc1cccc(/C=C2\N=C(C3CCCCC3)OC2=O)c1OC | . | 88% | 127% | 217% | 29%
Cc1ccc(C)c(NC(=S)NC(NC(=O)Cc2ccccc2)C(Cl)(Cl)Cl)c1 (stereo unspecified) | . | -9% | -7% | -4% | -44%[12.7 µM]
CC(C)[C@H]1COC(c2cc(Cl)cc(Cl)c2)=N1 | . | . | . | . | 20%
Clc1ccc(OCCCNCc2ccccc2)c2ccccc12 | -2% | 28µM* | 50µM* | ? | .
COc1cc(C(=O)NCCc2sc(-c3cccc(F)c3)nc2C)cc(OC)c1OC | . | -3% | 1% | 26%[57 µM] | 3%[59 µM]
CCOc1ccc(OCCCCn2ccnc2)cc1 | -9% | 20µM* | 50µM* | ? | ?
O=C(CN(Cc1cccs1)C(=O)CCC(=O)Nc1ccccn1)NCc1ccccc1 | 5% | ? | 2% | -8% | -5%
N#CC1=C(N)OC2=C(C(=O)CCC2)C12CCC1(CC2)OCCO1 | -5% | -17% | -36% | 5% | 79µM*
Cc1c(Br)c(-c2n[nH]c(=S)n2Cc2ccco2)nn1C | 0% | ? | -27% | 20% | 10µM*
Cc1ncc(CO)c2c1Oc1nc(-c3ccccc3)nc(SCC(=O)Nc3cccc(C(F)(F)F)c3)c1C2 | . | -23% | ? | 24% | -21%[59 µM]
Cc1ccc2c(c1)c1c(n2CC(O)CN2CCCCC2C)CCCC1 (stereo unspecified) | . | -10%[11.4 µM] | ? | -21% | 45µM*
O=C(NCc1ccncc1)C1=NN(c2ccccc2)C(=O)CC1 | 9% | -15% | -4% | 44% | 25µM*
CCc1ccccc1-n1nnnc1SCC(=O)Nc1ccc(N2CCN(C)CC2)cc1 | . | 10% | ? | 50% | 50µM*
COc1ccc(S(=O)(=O)C(C#N)c2nc3ccccc3nc2N2CCC(C)CC2)cc1 (stereo unspecified) | 2% | . | 45µM* | . | 3.2µM*
CC(=O)Nc1ccc(N2CCN(C(=O)c3cccs3)CC2)cc1 | 4% | -7% | 9% | 26% | 8%
COC(=O)c1sc(NC(=O)c2ccco2)c(C#N)c1C | . | -13% | -25% | -25%[57 µM] | 35µM*
CC1CCc2c(sc3nnn(CC(=O)Nc4cccc(C(F)(F)F)c4)c(=O)c23)C1 (stereo unspecified) | . | -14% | -11% | 23% | -29%[59 µM]
CC1(C)CC(=O)C(C=Nc2ccccc2C(=O)O)=C(O)C1 | 0% | -23% | 5% | 47% | -24%[59 µM]
CC(C)NC(=O)NC(=O)COc1ncnc2sccc12 | 6% | ? | 52% | ? | 50µM*
COc1ccc(-c2n[nH]c3c2cnc2ccc(F)cc23)cc1 | . | 0% | -14% | 49% | 36%[59 µM]
Cc1cc(C)n2nc(SCC(=O)N3CCN(c4ccc(F)cc4)CC3)nc2n1 | -4% | -3% | 5% | 25% | -20%[59 µM]
O=C(CCS(=O)(=O)c1ccc(Br)cc1)NCCc1ccccc1 | . | 40µM* | ? | ? | 50µM*
Cc1cccc(C(=O)NNC(=O)/C=C/C(=O)O)c1 | . | -19% | -1% | 47% | 35µM*
N#Cc1nc(-c2ccc(F)cc2)oc1NCc1cccc2c1OCO2 | -16% | -12% | -22% | 56% | -44%
CN(C)S(=O)(=O)c1cccc(NC(=S)N2CCc3ccccc32)c1 | 12% | -26% | . | 14% | -33%
Cc1cc2ncc(C(=O)Nc3ccccc3)c(C)n2n1 | 8% | -8% | 1% | 50% | 19%[12.7 µM]
